Results taken from the supplement of paper PMC11417369.
± gives the standard deviation of the averaged measurements. The full ranking holds about 25,000 sequences; the median of “ln(normalized median fluorescence intensity)” is about 8.9, and the highest 2% start at about 10. The entries come from a sample that favours the highest values as a whole.

tested on: PfAP2-LT AP2 domain (GST-tagged); assay: gcPBM binding intensity (ln(normalized median fluorescence intensity)); higher = stronger DNA binding
In short: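 The highest Masliner-normalised natural-log median intensity across replicate spots of either probe orientation is reported as binding intensity. GST-tagged P. falciparum DNA-binding domains expressed in E. coli were applied for 1 h to an Agilent 4 × 180k array of primer-extended double-stranded 36-bp intergenic genomic probes plus negative controls, and bound protein was detected with Alexa488 anti-GST antibody and scanned at 488 nm.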

Sequence | gcPBM binding intensity (ln)
TCAAAGCACAGATACACACACATATATATATATATA [CACACA_site287] | 10.18 ± 0.014
TTATAAATTCAATGTACTACACAAAATGAATTTAAT [XGTACX_site6683] | 8.53 ± 0.35
AGTATACTCAAACACACACACACAAAAAAAAAAAAA [CACACA_site4398] | 9.88 ± 0.58
TAAAAATGTAAACACACACACATAAATATATTTTAT [CACACA_site5397] | 9.45 ± 0.26
AAATAATATAAACATACACACACACCGATATATATA [CACACA_site8945] | 9.92 ± 0.17
AACACCCAAAAACACACACACATACATACATACATA [CACACA_site4411] | 9.8 ± 0.23
ATATTTATGGAATATACACACATGTATAATTACATA [CACACA_site7045] | 8.83 ± 0.4
TCTTTTTGCATGTGTGTGCGCACAAAATACACAAAA [GTGCAC_site9718] | 9.39 ± 0.3
TTTTGGTATACGTAATTATATAATATGTTAATCAAT [CACACA_negctrl_site645] | 8.61 ± 0.36
AAAAAAGCAATATGATGTACATTTACTTTGTGAAAG [XGTACX_site4450] | 8.73 ± 0.46
AGAATAAAAAGGAACACACACACACCCATATATATA [CACACA_site3590] | 10.1 ± 0.5
ATTTTCTATATCTTTCAACACACAAATTTTTTTTTC [CACACA_site7918] | 8.85 ± 0.45
ATATATTATATTTAAGTGCATTAATTAAAATGCTTA [GTGCAC_site9403] | 8.34 ± 0.36
AGTATTATATATATATGTACATAATATACATATATA [XGTACX_site8514] | 8.73 ± 0.36
TATAGATACCTATACACACACACACGGACATATATA [CACACA_site7585] | 10 ± 0.25
CACACCACCAACAAAAGTACATACATATATATATAT [XGTACX_site5781] | 9.65 ± 0.14
ATAAAAAAAAGACACACACACATATATATATATATA [CACACA_site3073] | 10.2 ± 0.18
ATATAAATAATATAAATACACACTAAAAAAAATATA [CACACA_site542] | 8.88 ± 0.44
CAAAAAAACAAACACACACACACACCCATATATATA [CACACA_site3653] | 10.25 ± 0.085
ATTATAATTATTTTGTTGCACTATTTTTGTAGGCCA [GTGCAC_site9734] | 8.8 ± 0.49
CACACGCACGAACACACACACATATAAATATAAATA [CACACA_site6299] | 9.71 ± 0.44
AAAAATTTTAATTAGGAACACACATATATATATATA [CACACA_site9016] | 9.48 ± 0.42

Sequence | gcPBM binding intensity (ln)
CAAACCCACCAACACACACACACAAAAATGATTAAA [CACACA_site2432] | 9.88 ± 0.3
AAATAGGGAATTTATGCACACAGTTAAGGGGGAAAA [CACACA_site2071] | 9.28 ± 0.26
ATAAATCAAAGGCACACACACAAAAAAAAAAAAAAA [CACACA_site160] | 9.62 ± 0.49
TTTTGAAAGTTTTTGTGTCCACATATATTTATATAT [XGTACX_site6563] | 8.94 ± 0.44
TTATATTAAACAAACACACACATATATATATATATA [CACACA_site2382] | 9.54 ± 0.49
AACTCACGAGGACACACACACATATATATATATATA [CACACA_site4711] | 10.38 ± 0.035
CACAGACACGGACACACACACACACCCATATATATA [CACACA_site4354] | 10.1 ± 0.32
TTAATATAAGCAAATACACACACACCGATATATATA [CACACA_site9269] | 9.8 ± 0.26
TAGATACATACACGCACACACATATATATATATATA [CACACA_site12] | 10.11 ± 0.035
TTTGTTGACGGACACACACACATACAGATATATATA [CACACA_site5292] | 9.4 ± 0.27
ATTCTACACCCACATACACACATATATATATATATA [CACACA_site3426] | 10 ± 0.085
ATGAGTGCACAAATATATATATATATATATATATAT [CACACA_negctrl_site404] | 10.2 ± 0.26
CTTATGTTTTTTAAGTGTACATATTATACGTATTAT [XGTACX_site1176] | 9.02 ± 0.42
TAACACATAAATAAATATATACATATATATAAAATA [CACACA_negctrl_site375] | 8.81 ± 0.46
ATATAATGTGTAGGCCGTATTTACGTTTGGCAATCA [CACACA_negctrl_site1130] | 8.99 ± 0.56
AGGATACACGGACACACACACATATATATATATATA [CACACA_site4654] | 10.43 ± 0.078
TATATATATATATATGCATGTACATATATTTGTTAT [TGCATGCA_site379] | 9.99 ± 0.4
ATATATATATGAATCACACACAAAAAATATAGAGAT [CACACA_site3913] | 9.51 ± 0.41
TAAAAGGAGACATATACACACATATATATATATATA [CACACA_site5539] | 10 ± 0.23
CACATACAGATATATACACACAAATATAAATACACA [CACACA_site6512] | 9.52 ± 0.4
TTTATAATATGTTATACATGCAGGTACCTTTTTGTA [TGCATGCA_site746] | 8.9 ± 0.46
TAAATTATAATAAATACACACAAATTATAATTCTAT [CACACA_site3942] | 8.79 ± 0.37

Sequence | gcPBM binding intensity (ln)
CGAAAAAATAAAAAAAAAATAAAATAAAATAAATAA [TGCATGCA_negctrl_site278] | 8.56 ± 0.59
GTTATATGTTATATATATATATATATATATATATAT [TGCATGCA_negctrl_site428] | 9.51 ± 0.27
AACATATATAATATTTGTACTTATATACAAAATATG [XGTACX_site7502] | 8.64 ± 0.4
TTAATATTATGTTAAAGTACTTTATATATATATAAT [XGTACX_site2646] | 8.57 ± 0.3
GATAATTACGGACACACACACACACGCACAACTAAA [CACACA_site7254] | 10.215 ± 0.0071
AAATAACACATATATACACACATATAAATATAATAT [CACACA_site2692] | 9.29 ± 0.34
AGGACACATATATGCAAAAAAAAAAAAAAAAAAAAA [TGCATGCA_negctrl_site427] | 8.41 ± 0.59
ACTAAATAAATAAATATAATATATAAATATGTATGT [TGCATGCA_negctrl_site583] | 8.78 ± 0.43
AAACATATATTAAGCACACACAAACAAAAAAACAAA [CACACA_site2549] | 9.59 ± 0.61
CAATACTATTATTATAGTACGTATAAAATTATATAT [XGTACX_site4950] | 8.71 ± 0.49
GAATAATATGGACATACACACATATACATACATATA [CACACA_site2114] | 9.27 ± 0.39
TATTTATATTTATATACACACATACATATTTATATT [CACACA_site6535] | 9.1 ± 0.4
AAAAAAAAAAAAAACACACACACACGCATACACATA [CACACA_site7364] | 10.2
TAAATAAATACATACACACACATACAGATATATATA [CACACA_site5690] | 9.62 ± 0.26
AGCACCCACCAACACACACACACACCCACCCACCGA [CACACA_site368] | 10.22 ± 0.028
TAATAAATAAATGACACACACACACGCAAAAAAAAA [CACACA_site7275] | 9.94 ± 0.19
CACAAACACCCAAACACACACACACCGACATACATA [CACACA_site4410] | 10.1 ± 0.46
TTAAAGCACCCATGCACACACACAAGGGAAAAGAAA [CACACA_site4289] | 9.49 ± 0.4
TAAACATACAGATACACACACACACCCACAGAGACA [CACACA_site4429] | 10.15 ± 0.028
ATACACTTTTATATATCAATACATTATGTATTAAGT [CACACA_negctrl_site421] | 8.86 ± 0.35
TAAATTAAAAGACACACACACAAAAAAAAAAAAAAA [CACACA_site7131] | 9.4 ± 0.44
TAAATTTATGGACACACACACATATATATATATATA [CACACA_site4620] | 9.955 ± 0.021

Sequence | gcPBM binding intensity (ln)
ACAAGAACAGAACGTACACACACATATATATATATA [CACACA_site9143] | 10.175 ± 0.0071
CATACATAGAAACACACACACACACCCACCCACAAA [CACACA_site494] | 10.19 ± 0.028
TCTCATAGTAGACACACACACACACGCACATATATA [CACACA_site6916] | 10.1 ± 0.31
TATAATGGTTCTGGTGTGCACCATGACAGAATCAAG | 8.82 ± 0.38
TAAAATAAAACAAACACACACACACCGACACAAAAA [CACACA_site5993] | 10.1 ± 0.035
ATATATATATATTCCACACACACACCCAAAAAAAAA [CACACA_site3649] | 9.745 ± 0.05
GGAAAAAATATATGCACACCCCCCAAAAAAAAAAAA [CACACA_site2222] | 10.5 ± 0.13
CAAATGTAGAAAATGTGTACATAAAAAAAAAAAAAA [XGTACX_site8276] | 8.87 ± 0.47
TTATATTATGGACACACACACAAAAAAAAAAAAAAA [CACACA_site7744] | 9.32 ± 0.51
ATAAATAAAGGACACACACACACACTAGAAAAAAAA [CACACA_site5450] | 10.2 ± 0.3
TATTTATTAAAACACACACACACACCGACAAAATAA [CACACA_site4293] | 9.97 ± 0.25
GTATAATATGAACACACACACACACCCAAAAAAAAA [CACACA_site5152] | 10.3 ± 0.45
TTTGAAATATATTTAGTGCATATATATTGATTATAA [GTGCAC_site9604] | 8.39 ± 0.38
AAAAGATAAAATTATGCACACATACGAATAATTTTA [CACACA_site8497] | 8.92 ± 0.48
ATAAATACTAGGCACACACACATATATATATATATA [CACACA_site2080] | 10.4 ± 0.014
ATTATATATATATATACACACACATATATATATATA [CACACA_site8373] | 9.47 ± 0.25
AAAAAACACCCATACACACACACACCGATATATATA [CACACA_site5808] | 10.2 ± 0.24
ACAAACAAAGAAAGAACACACATACACAAGATACCT [CACACA_site7353] | 9.54 ± 0.26
AAAAAAAAAAAACATACACACACACTAATATTTATA [CACACA_site8038] | 9.6 ± 0.23
ATAACATATTTCTTTTGTACTCAAAATAAAATTAAT [XGTACX_site2479] | 8.37 ± 0.4
AGGATACACAGACACACACACATATATATATATATA [CACACA_site907] | 10.47 ± 0.064
TTTTGTTGATTTATATCTGTAGGGTTTAATATAACA [XGTACX_negctrl_site174] | 8.51 ± 0.33
